D1 PAM = enhances dopamine response at the human D1 receptor; P21728; HEK293 TREx D1 cells, calcium flux, dopamine EC20 potentiation; potentiation, % at 10 µM; hit rate 0.036% among 360,000; AID 504651; in the data active = potentiation above about 30%
D1 ag = agonists of human D1 dopamine receptor. HEK293 T-REx D1 cells, calcium flux, agonist mode. activation, % at 2 µM. hit rate 1% among 360,000. AID 504660; in the data active = activation above about 30%
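Inducible HEK293 T-REx D1 cells, force-coupled to calcium signalling, were plated at 4000 cells/well with tetracycline and held overnight at 30 C. After no-wash calcium dye loading, compound-evoked calcium rise over 180 s flagged agonists.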
D3 ag = agonists of human D3 dopamine receptor | P35462 | D3R DiscoveRx beta-arrestin cells, luminescence, 90 min | max activation, % | hit rate 0.58% among 410,000 | AID 652048; in the data active = max activation above about 30%
Target sequence (P35462 whole entry, looked up): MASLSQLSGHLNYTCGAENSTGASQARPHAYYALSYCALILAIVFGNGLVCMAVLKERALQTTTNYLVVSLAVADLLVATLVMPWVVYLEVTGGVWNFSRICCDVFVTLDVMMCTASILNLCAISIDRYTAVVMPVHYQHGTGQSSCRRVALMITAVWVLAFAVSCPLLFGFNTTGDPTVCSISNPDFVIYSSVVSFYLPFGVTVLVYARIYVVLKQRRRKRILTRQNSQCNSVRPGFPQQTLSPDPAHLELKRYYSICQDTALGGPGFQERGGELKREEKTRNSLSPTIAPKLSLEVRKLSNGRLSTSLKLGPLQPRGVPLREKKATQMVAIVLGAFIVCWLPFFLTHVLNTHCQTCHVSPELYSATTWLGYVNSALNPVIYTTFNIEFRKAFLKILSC
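Agonist mode: compounds and dopamine controls were applied to plated cells for 90 min at 37 degrees C after an overnight attachment at 1500 cells/well. Luminescent read-out followed 30 - 60 minutes at room temperature with DiscoveRx detection reagent.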
DRD3 antagonist = D3 dopamine receptor (human) antagonism; max response, negative = inhibition, %; P35462; AID 652054; hit rate 2.5% among 360,000; D3R cells, DiscoveRx beta-arrestin luminescence, antagonist mode; stronger effect = lower value; in the data active = max response below about -50%
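Cells plated overnight at 1500 cells/well, then exposed to library compounds with dopamine controls for 90 minutes at 37 degrees C. DiscoveRx reagent added for 30–60 minutes at room temperature; luminescence read, quantitative HTS format.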
D1 antag = human D1 dopamine receptor antagonism | HEK293 TREx D1 cells, calcium flux, dopamine EC80; stronger effect = lower value | activity change, negative = inhibition, % at 10 µM | hit rate 3.2% among 360,000 | AID 504652; in the data active = activity change below about -30%
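Tetracycline-induced HEK293 Trex D1 cells, force-coupled to calcium, dye-loaded; compounds added and read 180 s, then EC80 dopamine added and calcium flux tracked kinetically another 180 s.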
Each line names hits and unclear results; the compound was inactive in the other large screens; ! = a repeat was not active. The list is not random: actives were taken first. Their share in the collection is about 6%.

Cc1ccc(C(=O)NCC(=O)OCC(=O)c2ccc(C)c([N+](=O)[O-])c2)cc1	D1 antag -46
COc1cc(CCCN2C(=O)C(=O)NC[C@@H]2c2ccccc2)cc(OC)c1OC	none
CC1C/C(=C/c2ccncc2)C(=O)/C(=C/c2ccncc2)C1 (stereo unspecified)	D1 antag -31.5
CCOC(=O)c1ccccc1NC(=O)c1nn(C)c2c1COc1ccccc1-2	none (no result: DRD3 antagonist)
Cc1cc2c(s1)Nc1ccccc1N=C2N1CCN(C)CC1	DRD3 antagonist inconclusive, D1 antag -89 (no result: D1 PAM, D1 ag, D3 ag)
CCOC(=O)C1=C(C)N(c2ccc(OC)cc2)C(=O)/C1=C\c1cccs1	D3 ag 72
CCOC(=O)c1c(C)[nH]c(C)c1S(=O)(=O)N1CCC(C(=O)NCc2ccc(OC)cc2)CC1	none (no result: DRD3 antagonist)
O=C1CC(c2ccc(F)cc2)Sc2nc(C34CC5CC(CC(C5)C3)C4)nn21 (stereo unspecified)	D1 antag -52.2
COc1ccc(CCNC(=O)C(=O)NCC2CCCN2S(=O)(=O)c2ccc(OC)cc2)cc1 (stereo unspecified)	D3 ag 34.5
Cc1ccc(NC(=O)c2nc[nH]c2C(=O)NCCCCCCNC(=O)c2[nH]cnc2C(=O)Nc2ccc(C)cc2)cc1	none (no result: D1 PAM, D1 ag, D1 antag)
Cc1cccc(NC(=O)C2CCCN(S(=O)(=O)c3cnc[nH]3)C2)c1C (stereo unspecified)	none (no result: DRD3 antagonist)
CC[N+](CC)(CC)CCOC(=O)C(C1CCCC1)C1CCCC1	none (no result: D1 PAM, D1 ag, DRD3 antagonist, D1 antag)
CCOc1cc(Cl)c(S(=O)(=O)n2ccnc2)cc1Cl	none (no result: DRD3 antagonist)
Cc1cc(Nc2cccc(C(F)(F)F)c2)nc2ccc(NC(=O)c3cccc(Cl)c3)cc12	none (no result: DRD3 antagonist)
COc1ccc(C)cc1NC(=O)CC1NCCNC1=O (stereo unspecified)	none (no result: DRD3 antagonist)
N#Cc1ccc(/C=C/C(=O)c2ccco2)cc1	none
COCCN1C(=O)c2ccccc2C(C(=O)N2CCN(c3ccccn3)CC2)C1c1ccc(F)cc1 (stereo unspecified)	DRD3 antagonist -51
CC(=O)Oc1ccc(C(=O)Nc2ccccc2C(=O)N2CCCC2)cc1	none
Cc1cccc2sc(N(CCCN(C)C)C(=O)CN3C(=O)c4ccccc4C3=O)nc12	D1 ag 33
Cc1ccccc1NC(=O)CCC(=O)N/N=C/c1ccncc1	D1 antag -40.5
O=C(COc1ccc([N+](=O)[O-])cc1)Nc1ccc(NC(=O)c2ccccc2)cc1	none
O=C(CCN1CCN(Cc2ccccc2)CC1)NNC(=O)Nc1cccc([N+](=O)[O-])c1	DRD3 antagonist -50
O=C(O)c1ccc(N=N/C(=N\Nc2ccc(C(=O)O)cc2)c2ccccc2)cc1	DRD3 antagonist -53
COc1ccc(C(=O)Oc2ccc3oc(=O)sc3c2)cc1	DRD3 antagonist -52 (no result: D1 antag)
CCOc1ccc(CCN2C(=S)N([C@@H](Cc3ccc(O)cc3)CN3CCCC3CN3C(=S)NC[C@@H]3Cc3ccc(O)cc3)C[C@@H]2CC(C)C)cc1 (stereo partly specified)	DRD3 antagonist -68 (no result: D1 PAM, D1 ag, D1 antag)
O=C(NCCCN1CCN(CCCNC(=O)c2ccccc2F)CC1)c1ccccc1F	DRD3 antagonist -51.3
OC(COc1c(Br)cc(Br)cc1Br)CN1CCOCC1 (stereo unspecified)	none
Cc1ccc(CNc2oc(-c3ccco3)nc2C#N)cc1	D1 antag -37.1
COc1cc(Br)cc(CN2CCN(C/C=C/c3ccccc3)CC2)c1O	DRD3 antagonist inconclusive
Cc1ccc(NC(=O)CN2C(=O)C(c3ccc(F)cc3)=NC2(C)C)c(C)c1	none (no result: DRD3 antagonist)
CON=C1C[C@]2(C[C@@H]3C[C@@H](C/C=C(\C)C[C@@H](C)/C=C/C=C4\CO[C@@H]5[C@H](O)C(C)=C[C@@H](C(=O)O3)[C@]45O)O2)O[C@H](/C(C)=C/C(C)C)[C@H]1C	none (no result: D1 PAM, D1 ag, DRD3 antagonist, D1 antag)
Cc1ccc(F)c(S(=O)(=O)NC(=O)C2(C)CCN2C(=O)Cc2cccs2)c1 (stereo unspecified)	none (no result: D1 PAM, D1 ag, D1 antag)
C[C@@H]1CN(S(=O)(=O)c2ccc3c(c2)OCCO3)CCN1S(=O)(=O)c1c(F)cccc1F	D1 antag -33.3 (no result: D3 ag, DRD3 antagonist)
Cc1ccsc1CCN1C(=O)N(c2ccccc2)C(=O)C1CC(=O)Nc1ccc(F)cc1 (stereo unspecified)	none (no result: DRD3 antagonist)
CCOC(=O)[C@]12CCC=C1N(Cc1ccc3c(c1)OCO3)C(=O)[C@H](CC(=O)N1CCN(C(=O)c3ccco3)CC1)C2	none (no result: D1 PAM, D1 ag, D1 antag)
CCN(CC)CCN(C(=O)c1ccc2c(c1)CCCC2)c1nc2ccc(F)cc2s1	none
CN1CCc2cccc3c2[C@H]1Cc1ccc(O)c(O)c1-3	D1 ag 43!, D3 ag 76!, D1 antag -90
Cc1ccc(C)c(Cn2c3ccccc3c3cnn(CC(=O)NCc4ccccc4)c(=O)c32)c1	none (no result: DRD3 antagonist)
Oc1c(Cl)cc(Cl)cc1/C=C/c1ccc2cccc(O)c2n1	D1 ag 114, D3 ag 32
CC1(C)CC(=O)c2cc(C(=O)Nc3ccc(Br)cc3)c(=O)[nH]c2C1	none (no result: DRD3 antagonist)
Cc1ccccc1NC(=O)c1sc2nc(-c3ccncc3)ccc2c1N	D1 ag 47.8 (no result: DRD3 antagonist)
CCOc1ccccc1C(=O)Nc1cccc2ccc(C)nc12	none (no result: DRD3 antagonist)
O=[S+]([O-])(/C=C/c1nc(Nc2cc(F)cc(F)c2)c2ncn(CC(F)F)c2n1)c1ccccc1	none (no result: D3 ag, DRD3 antagonist)
CC1(C)Nc2ccc(O)cc2-c2c1ssc2=S	none
O=C(c1ccco1)N(Cc1ccc(Cl)cc1)C1CCS(=O)(=O)C1 (stereo unspecified)	D3 ag 38
COc1ccc(/C=c2\s/c(=C/C(=O)c3ccc(C)cc3)[nH]c2=O)cc1OC	D1 ag 64
CN1CCN(C(=O)C2=C[C@H](c3ccc(Br)cc3)C[C@H](OCCCCO)O2)CC1	none
O=[N+]([O-])c1cc(Cl)cc(/C=N/NC(=S)Nc2ccc(S(=O)(=O)N3CCOCC3)cc2)c1O	DRD3 antagonist -54
COc1ccc(-c2[nH]ncc2/C=N\NS(=O)(=O)c2ccc(Cl)cc2)cc1	D1 antag -42
COc1ccc(N2CC(C(=O)Nc3c4c(nn3-c3ccc(OC)cc3)CS(=O)(=O)C4)CC2=O)cc1 (stereo unspecified)	none
CCC(C(=O)Nc1c(C)cccc1C)n1c(-c2ccc(=O)[nH]c2)nc2ccccc21 (stereo unspecified)	none (no result: D1 PAM, D1 ag, D1 antag)
CS(=O)(=O)c1ncc(Cl)c(C(=O)Nc2ccc(N3CCOCC3)cc2)n1	DRD3 antagonist -77.9, D1 antag -35.4
CS(=O)(=O)c1nc(-c2ccccc2)cc(-c2ccccc2)c1C#N	DRD3 antagonist -66
CC(C)C(C(=O)OCC(=O)c1cccc([N+](=O)[O-])c1)N1C(=O)[C@@H]2[C@H]3CC[C@H](C3)[C@@H]2C1=O (stereo partly specified)	D1 antag -32.8
COc1ccc(C)cc1N(C)C(=O)c1sc2nc3n(c(=O)c2c1C)CCCCC3	D1 ag 43.4 (no result: DRD3 antagonist)
CN(CC(=O)NCC(=O)Nc1ccc(F)cc1)CC(=O)Nc1ccc(Cl)c(C(F)(F)F)c1	none (no result: D1 PAM, D1 ag, D1 antag)
O=C(Nc1ccc2c(c1)N(C1CCCC1)C(=O)c1ccccc1S2)c1ccc(F)cc1	none (no result: DRD3 antagonist)

Compound activity deposited in PubChem BioAssay by National Center for Advancing Translational Sciences (NCATS).
